PrPC TRFRET = reduces human prion protein on the cell surface; P04156; hit rate 0.43% among 370,000; cell surface PrPC, TR-FRET read-out; inhibition, % at 13.8 µM; in the data active = inhibition above about 24%; also: 0% = median of the test wells and 100% = reference compound wells
VHR inh abs = inhibitors of human VHR1 phosphatase (DUSP3). P51452. recombinant VHR phosphatase, pNPP absorbance. inhibition, % at 13.3 µM. hit rate 0.52% among 290,000; in the data active = inhibition above about 50%
Target sequence (P51452 whole entry, looked up): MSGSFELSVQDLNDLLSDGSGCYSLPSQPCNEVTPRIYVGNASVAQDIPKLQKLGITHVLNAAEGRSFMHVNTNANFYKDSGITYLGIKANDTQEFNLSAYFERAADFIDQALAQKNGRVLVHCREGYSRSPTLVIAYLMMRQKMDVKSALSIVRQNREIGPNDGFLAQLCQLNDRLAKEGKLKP
ugtP null kill = growth inhibition of S. aureus ugtP deletion strain; S. aureus RN4220 ugtP deletion, OD600 growth, 16 h; growth inhibition, % (concentration not given with the values); hit rate 0.54% among 330,000; AID 1259309; in the data active = growth inhibition above about 68%;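 also: plate controls were untreated wells for no effect and antibiotic for full effect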
PfHsp40 yeast = rescue of PfHsp40-mediated yeast toxicity | S. cerevisiae expressing PfHsp40, growth rescue, ATP luminescence | growth rescue, % at 12.5 µM | hit rate 0.68% among 340,000; in the data active = growth rescue above about 28%, passing the limit was not always enough;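 also: yeast W303a lacking pdr1 and pdr3 grown in galactose medium; growth measured after three days at 30 °C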
RN4220 kill = kills Staphylococcus aureus RN4220; hit rate 0.33% among 330,000; AID 1259311; inhibition, % (concentration not given with the values); S. aureus RN4220 growth, OD600, 16 h; in the data active = inhibition above about 85%;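 also: plate controls were untreated cells for no effect and reference antibiotic for full effect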
* = called active by the depositor; ? = inconclusive; . = not tested or not shown. Hits are enriched below; roughly 1.8% of the tested compounds scored in any of these assays.

SMILES	PrPC TRFRET	VHR inh abs	ugtP null kill	PfHsp40 yeast	RN4220 kill
O=C(Nc1c(C(=O)C2CC2)oc2ccccc12)c1ccc(Cl)cc1	-4	51*	-4	1	6
O=S(=O)(NCCc1cn2ccccc2n1)c1ccc(-c2ccccc2)cc1	-2	57*	9	-2	5
CCOC(=O)CNC(=O)CSc1nc(Cc2ccccc2)nc2ccccc12	18	18	1	0	1
Cc1ccc(-c2[nH]c3cc(C(N)=O)ccc3c(=O)c2O)cc1	-30	7	.	44*	.
COc1cccc(NC(=O)NNS(=O)(=O)c2ccc(OC)cc2OC)c1	7	50*	5	0	3
COC(=O)c1sccc1NC(=O)c1ccccc1C(=O)O	-2	.	5	2	4
COc1ccccc1CN1CC2CC(c3ccc4nsnc4c3)N3CCC[C@@]23C1=O (some centres undefined)	.	.	-1	.	5
Cc1nnc(SCC2=C(C(=O)O)N3C(=O)C(NC(=O)Cc4ccccc4)C3SC2)s1 (centres undefined)	-5	.	100*	0	100*
O=C(CC(=O)OCc1ccccc1)OCc1ccccc1	8	.	.	2	.
COC(=O)C(NC(=O)NCc1ccccc1Cl)C(C)C (centres undefined)	.	.	5	.	9
CCOc1ccc(C(c2nnnn2C(C)(C)C)N2CCN(C(=O)c3ccco3)CC2)cc1 (centres undefined)	-6	59*	14	0	6
COc1ccc(CC(=O)NN=C/C=C/c2cccc([N+](=O)[O-])c2)cc1OC	.	.	-3	.	1
COc1ccc(-[n+]2c(-c3ccccc3)cc(-c3ccc(C)cc3)cc2-c2ccccc2)cc1	29*	15	.	-1	.
COC(=O)C1=C(c2cccc(C#N)c2)CC2CCC1N2C(=O)NCc1ccc(F)cc1 (centres undefined)	.	.	-7	.	4
CC(NC(=O)c1nc[nH]c1C(=O)NC(Cc1ccccc1)C(=O)OCc1ccccc1)C(=O)OC(C)(C)C (centres undefined)	.	.	-17	.	4
[O-]c1ccccc1-[n+]1c(-c2ccccc2)cc(-c2ccccc2)cc1-c1ccccc1	-5	.	100*	2	101*
CCS(=O)(=O)NCCc1cc2c(OC)ccc(OC)c2[nH]c1=O	1	53*	-22	-1	-1
N#CC1=C(N)SC(N)=C(C#N)C1c1c(Cl)cccc1Cl	41*	1	-4	-2	12
Cc1ccc(S(=O)(=O)N2[C@@H](c3ccc(Cl)cc3)C(C(=O)O)=CC[C@H]2c2ccc(C(C)C)cc2)cc1	1	.	57	6	25
O=C(NN=Cc1ccc(OC(F)F)cc1)C1=COCCO1	.	.	0	.	-2
CC(C)COc1ccc(C(=NO)c2ccccc2)cc1	.	.	86*	.	22
Cc1c(C(=O)O)oc2c(F)cccc12	-2	37	-2	1	3
Cc1nnc(SCC2=C(C(=O)O)N3C(=O)C(NC(=O)C(C)n4nc(C(F)(F)F)cc4C)C3SC2)s1 (centres undefined)	4	-6	101*	1	100*
CCCCCCCCCCCCCCCCCCNc1ccn(C2OC(COP(=O)(O)OCC3OC(n4cc(F)c(=O)[nH]c4=O)CC3O)C(O)C2O)c(=O)n1 (centres undefined)	3	.	.	42*	.
COc1cc(C=NN=C2NC(=O)C(Cc3ccccc3)S2)ccc1O (centres undefined)	.	.	-3	.	11
SMILES	PrPC TRFRET	VHR inh abs	ugtP null kill	PfHsp40 yeast	RN4220 kill
O=C(CN1C(=O)CSc2ccc(S(=O)(=O)N3CCCCC3)cc21)NCc1ccccc1Cl	4	56*	-1	0	3
Cc1ccc(-c2nc(Nc3ccc(O)cc3)c3ccccc3n2)cc1	12	51*	13	3	-2
c1c[nH]c(CN2CCN(Cc3ncc[nH]3)CC2)n1	-3	.	.	384*	.
CC(C(=O)O)N1c2cccc3cccc(c23)S1(=O)=O (centres undefined)	3	30	4	-1	4
CCN(CC)C(=O)c1[nH]cnc1C(=O)NC(Cc1ccccc1)C(=O)OCc1ccccc1 (centres undefined)	.	.	4	.	8
CC(CCc1ccc2c(c1)OCO2)=N/N=C1/NC(=O)CC(C(=O)Nc2ccccc2F)S1 (centres undefined)	.	.	-7	.	8
CC(=NN=C(N)SC1CC(=O)N(c2ccc(Cl)c(Cl)c2)C1=O)c1cccs1 (centres undefined)	.	.	99*	.	100*
O=C1C=C(c2ccnc3cc(Cl)ccc23)CC(c2ccc3c(c2)OCO3)C1 (centres undefined)	.	.	6	.	3
CCCCCCC[C@@H](C/C=C/CCC(=O)N(C)C/C(=C/Cl)C/C(=C\C(=O)N1C[C@H](O)CC1=O)OC)OC	0	.	-16	54*	2
Cc1conc1NC(c1cccs1)c1ccc2cccnc2c1O (centres undefined)	.	-5	.	.	.
Nc1nnc(-c2cc3c(ccc4ccccc43)oc2=O)s1	.	54*	-1	.	11
C=CCOc1ccc(C=NNC(=O)C(C)Sc2ccccn2)cc1OCC (centres undefined)	.	.	10	.	5
COc1ccc(C2CC(=O)C=C(c3ccc(Cl)c(C(F)(F)F)c3)C2)cc1OC (centres undefined)	.	.	52	.	-1
Cc1c(Cl)cccc1NC(=S)NCCC(c1ccccc1)c1ccccc1	15	9	17	54*	-9
NC(=S)N/N=C/c1coc2ccc(Br)cc2c1=O	-2	16	.	38*	.
Cc1ccc(S(=O)(=O)N2CC(C(=O)O)=CCC2c2ccc(Cl)cc2)cc1 (centres undefined)	.	.	5	.	10
CC(=O)c1ccc(NC(=S)N2CCN(C(=S)Nc3ccc(C(C)=O)cc3)C(C)C2)cc1 (centres undefined)	-3	25	0	-1	0
Cc1ccc(NC(=S)Nc2ccc(OC(F)F)c(Cl)c2)cc1Cl	8	8	67	-1	75
COCC(=O)N(Cc1cc2ccc(C)c(C)c2n2nnnc12)C1CCCC1	0	54*	-3	0	0
Cc1cccc(NC(=S)N=Nc2c(O)[nH]c3ccccc23)c1	12	-8	95*	?	99*
O=C1c2ccc([N+](=O)[O-])cc2C(=O)N1Cc1cccnc1	-21	52*	2	-1	2
CCCSc1nc2cc(OC)c(OC)cc2c(=N)n1CCCN1CCOCC1	-11	17	3	2	4
COc1ccc(S(=O)(=O)N2CCOCC2)cc1N=Nc1sc(N)nc1-c1ccccc1	-11	56*	4	-1	0
COc1ccc(N2C(=O)C(Cl)=C(Nc3ccccc3O)C2=O)cc1	2	-10	-6	82*	-15

Source: PubChem BioAssay
